Experimental findings from PubChem BioAssay (Tox21) are described below.

Structures are written as SMILES. Activity calls are given as the source filed them. Calls come from the whole dose curve; as a rule, active = well fitted curve in the direction sought with a large enough effect in the repeat runs; inconclusive = weak or mixed curves; inactive = flat fitted curve, though single readings scatter.

The assay in a line: qHTS assay to test for compound auto fluorescence at 590 nm (red) in HEK293 cell free culture (AID 720683). Particulars: cell-free medium autofluorescence, Ex540/Em590 red; series mostly up to 46 µM. The source says:
U.S. Tox21 Program National Center for Advancing Translational Sciences [NCATS] NIH Chemical Genomics Center [NCGC] U.S. Environmental Protection Agency [EPA] National Institutes of Environmental Health Sciences [NIEHS] National Toxicology Program [NTP] U.S. Food and Drug Administration [FDA] Tox21 Assay Overview: Compound auto fluorescence often interferes with screening of the compound library against various biological targets and signaling pathways. Some of these compounds may have fluorophoric properties. Such properties may interfere with the assay outputs resulting in false positives and/or negatives. To decrease such complications and ensure the compound activities are relevant in terms of biological response, the Tox21 10K compound library was screened for auto fluorescence. From the fluorophores used as reporter signals in our screening assays, the auto fluorescence equivalencies of compounds against three fluorophores have been evaluated: Triamterene, Fluorescein and Rose Bengal sodium for blue, green and red fluorescence, respectively. The fluorescence intensities were measured using Excitation/Emission wavelengths at 405/460nm, 485/535nm and 540/590nm for blue, green and red labels, respectively. This assay includes the red fluorescence data.
Tox21 Assay Protocol Summary: 5 uL of culture medium (DMEM containing 10% FBS) per well was dispensed into black wall/clear bottom 1536-well plates using a Multidrop Combi Dispenser (ThermoFisher Scientific, Waltham, MA). After 23 nL compound or DMSO vehicle was transferred into assay plate by a pintool work station (Kalypsys, San Diego, CA), fluorescence intensities in the assay plates were measured by an Envision (PerkinElmer, Shelton, CT) plate reader using three labels for measuring blue, green and red fluorescence at […] 460, 535 and 590nm respectively.
Background: In qHTS, concentration-response curves come from the screen itself.
Turning to `C=CCCCCCCCCC=O`, the molecule was classed as inactive.
Next, `CCc1ccc(O)c(OC)c1`: “inactive”; `NC(=O)Nc1ccccc1`: “inactive”.
Regarding `CCC(=O)OC(C)c1ccccc1` (stereo not given), the molecule was classed as inactive.
Take `c1ccc([C@H]2CN3CCSC3=N2)cc1`: the molecule was called inactive.
As to `CCOC(C)(C)C`, the call was inactive.
Next, `COC(=O)c1ccc(C)cc1C1=NC(C)(C(C)C)C(=O)N1` (stereo not given): “inactive”; `COc1nc(N)nc2c1ncn2[C@@H]1O[C@H](CO)[C@@H](O)[C@@H]1O`: “inactive”.
Consider `C=C1CC[C@H]2C[C@@H]1C2(C)C`, for which the call was inactive.
`FC1(F)C(F)(F)C(F)(F)C2(F)C(F)(F)C(F)(F)C(F)(F)C(F)(F)C2(F)C1(F)F` (stereo not given): the call was inactive.
Regarding `O=C1CCCC(=O)C1`, the call was inactive.
With `CCCCCCCCCCCCCCCCC`, the call was inactive.
For `Nc1ccc(S(=O)(=O)Nc2ccnn2-c2ccccc2)cc1`, the result was inactive.
In the case of `O=c1cc(-c2ccccc2)oc2ccccc12`, the result was inactive.
Then `NS(=O)(=O)c1ccc(C(=O)O)cc1`, with “inactive”; and `COC(=O)CC(C)=O`, with “inactive”; and `CCN(CC)CCOCCOC(=O)C1(c2ccccc2)CCCC1`, with “inactive”.
Then `N=c1nc(N2CCCCC2)cc(N)n1O`, with “inactive”; and `Cc1cc(O)cc2c1O[C@](C)(CCC[C@H](C)CCC[C@H](C)CCCC(C)C)CC2`, with “inactive”; and `O=C(O)CCCc1ccccc1`, with “inactive”.
For the molecule `NS(=O)(=O)c1cc2c(cc1Cl)NC(C1CC3C=CC1C3)NS2(=O)=O` (stereo not given), the call was inactive.
Next, `CN1C(=O)N(C)C(O)C1O` (stereo not given): “inactive”; `CCN(Cc1ccncc1)C(=O)C(CO)c1ccccc1` (stereo not given): “inactive”.
For `Nc1ccccc1S(=O)(=O)O`, the molecule was called inactive.
Next, `CC(C)NC(=O)NC(C)C`: “inactive”; `Cc1cc2c(cc1S(N)(=O)=O)S(=O)(=O)CCC2`: “inactive”.
Then `COC(=O)CCSCCC(=O)OC`, with “inactive”.
Then `N[C@@H](C(=O)N[C@@H]1C(=O)N2C(C(=O)O)=C(Cl)CS[C@H]12)c1ccccc1`, with “inactive”; and `CC(C)(c1ccc(O)cc1)c1ccc(O)cc1`, with “inactive”; and `O=c1cc(CO)occ1O`, with “inactive”.
Consider `CCCCCCCCS(=O)(=O)Cl`, for which the molecule was called inactive.
Consider `Oc1ccc(C2CNCCc3c2cc(O)c(O)c3Cl)cc1` (stereo not given), for which the molecule was called inactive.
Next, `CC(=O)CC(C)C`: “inactive”; `C=COCC1CCC(CO)CC1` (stereo not given): “inactive”; `N=C(N)c1ccc(OCCCOc2ccc(C(=N)N)cc2)cc1`: “inactive”.
For the molecule `Nc1cc(=O)[nH]c(N)n1`, the molecule was classed as inactive.
Take `CCN1CCC[C@H]1CNC(=O)c1c(O)c(Cl)cc(Cl)c1OC`: the molecule was called inactive.
Then `COc1ccc(CCN(C)CCCC(C#N)(c2cc(OC)c(OC)c(OC)c2)C(C)C)cc1OC` (stereo not given), with “inactive”.
`CC(=O)OCC(=O)[C@@]1(O)CCC2C3CCC4=CC(=O)CC[C@]4(C)C3[C@@H](O)C[C@@]21C` (stereo not given in full): the molecule was classed as inactive.
Then `OCCOc1ccc(OCCO)cc1`, with “inactive”.
